Measured values as given in PubChem BioAssay AID449762 (Southern Research Specialized Biocontainment Screening …, 2010).
Screen size: about 330,000 compounds; about 1,900 (0.58%) were called active. About 4% were inconclusive and are not listed. These entries were drawn from the full list. Entries with a potency or affinity are not part of this list. A number with no mark means an inactive call. No stated cut-off is given here; in the data, inconclusive means inhibition above about 70% without an active follow-up result; inactive means below that.

experiment: M. tuberculosis growth inhibition, HTS (AID 449762);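 further: bacterial growth assessed after seven days of incubation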; conditions: M. tuberculosis H37Rv growth inhibition, 7H9 media; at 25 µM; active compounds read high

Row | SMILES | inhibition
1 | CC(=O)Nc1ccc(SCC(=O)Nc2sccc2C#N)cc1 | -2.99%
2 | O=C(OCC(=O)c1c[nH]c2ccccc12)c1cncc(Br)c1 | -0.17%
3 | O=C(OCC(=O)c1c[nH]c2ccccc12)c1ccc(Br)o1 | 5.56%
4 | CCOC(=O)c1c(NC(=O)c2ccccc2C(=O)O)sc2c1CCCC2 | -6.92%
5 | CCOC(=O)c1c(NC(=O)c2ccccc2C(=O)O)sc2c1CCC2 | -2.86%
6 | CCN1CCN(CC(O)COc2ccc(C)c(C)c2)CC1 (stereo not drawn) | 4.44%
7 | COC(=O)c1sccc1NC(=O)c1ccccc1C(=O)O | 1.76%
8 | CCn1nc(NC(=O)c2ccncc2)c2cc3ccccc3nc21 | 2.23%
9 | CCn1nc(NC(=O)c2ccncc2)c2cc3ccc(C)cc3nc21 | 4.05%
10 | O=C(Nc1ccccc1C(=O)O)c1cc(S(=O)(=O)N2CCCCC2)c(Cl)cc1Cl | -1.16%
11 | CCn1c2ccc(CC(=O)O)cc2c2cc(CC(=O)O)ccc21 | -11.4%
12 | COc1ccc(NC(=O)CN2CCN(CC(=O)Nc3ccccc3F)CC2)c(OC)c1 | -3.25%
13 | Cc1ccc(NC(=O)c2nc[nH]c2C(=O)NCCCNC(=O)c2[nH]cnc2C(=O)Nc2ccc(C)cc2)cc1 | 5.52%
14 | Cc1ccc(Nc2ccc(-n3ccnc3)nn2)cc1C | -0.37%
15 | c1ccc(Nc2ccc(-n3ccnc3)nn2)cc1 | -2%
16 | COCc1cc(=O)[nH]c(/N=C(\N)Nc2ccc(C)cc2)n1 | -14.4%
17 | Cc1nn(C)c(C)c1Nc1ccc(N2C(=O)C3C4C=CC(C4)C3C2=O)cc1[N+](=O)[O-] (stereo not drawn) | 10.1%
18 | CCCn1nnnc1SCC(=O)N1C(C)CCCC1C (stereo not drawn) | 5.01%
19 | COc1ccc(C(OCC(O)CNCCc2ccccc2)c2ccc(OC)cc2)cc1 (stereo not drawn) | 19.9%
20 | COc1ccccc1COCC(O)CNCCc1ccc(C(F)(F)F)cc1 (stereo not drawn) | 1.34%

Row | SMILES | inhibition
21 | O=C(O)CCn1nnc(-c2ccccc2)n1 | -0.81%
22 | COc1ccc(OCC(=O)N(Cc2ccco2)C2CCS(=O)(=O)C2)cc1 (stereo not drawn) | 3.83%
23 | Cc1ccc(S(=O)(=O)N2CCCCC2)cc1NC(=O)C1CCC1 | 0.72%
24 | Cc1ccc(-c2nc3ccccc3c(=O)o2)cc1 | 12.5%
25 | Cc1ccc(-c2nc3ccsc3c(=O)[nH]2)cc1 | 5.58%
26 | C=CCN1C(=O)/C(=C/c2cccs2)S/C1=N\S(=O)(=O)c1ccc(F)cc1 | 0.38%
27 | COc1ccc(NC(=O)CCNC(=O)C2CCN(S(=O)(=O)c3ccc(OC)cc3)CC2)cc1 | 10.1%
28 | CC(C)(C)OC(=O)COc1cc(O)c2c(=O)cc(-c3ccccc3)oc2c1 | 39.4%
29 | O=C(COc1cc(O)c2c(=O)cc(-c3ccccc3)oc2c1)c1ccccc1 | -3.97%
30 | CSc1nnc(-c2cc(Br)ccc2N=Cc2c(C)[nH]n(-c3ccccc3)c2=O)c(=O)[nH]1 | 4.16%
31 | O=[N+]([O-])c1c(Nc2ccccc2O)cc(N2CCOCC2)c2nonc12 | 0.81%
32 | CCOC(=O)C1CCCN(S(=O)(=O)c2ccc(-c3cc(C)no3)s2)C1 (stereo not drawn) | 3.93%
33 | CCO[C@H]1OC(C(=O)NCc2nc3ccccc3[nH]2)=C[C@@H](c2ccccc2)[C@@H]1CCCO | -4.83%
34 | CCO[C@@H]1OC(C(=O)NCc2nc3ccccc3[nH]2)=C[C@H](c2ccccc2)[C@H]1CCCO | 10.6%
35 | Cc1ccc(C)n1CCN1CCN(C(=O)CSc2nc3ccccc3nc2N2CCOCC2)CC1 | 5.46%
36 | O=C(CSc1nc2ccccc2nc1N1CCCCC1)N1CCN(c2ccccc2)CC1 | -7.86%
37 | COc1ccc2[nH]c(=O)c(CN(CC3CCCO3)S(=O)(=O)c3ccccc3)cc2c1 (stereo not drawn) | 2.57%
38 | Cc1ccccc1OCC(=O)NNC(=O)C1CCCCC1C(=O)O (stereo not drawn) | 2.25%
39 | Cc1ccc(C)c(N(C(=O)c2nsc(Cl)c2Cl)C(C(=O)NC2CCCC2)c2ccc(O)cc2)c1 (stereo not drawn) | -2.81%
40 | Cc1cccc(N(C(=O)c2nsc(Cl)c2Cl)C(C(=O)NC2CCCC2)c2ccc(O)cc2)c1 (stereo not drawn) | -12.7%

Row | SMILES | inhibition
41 | C=CCc1c(C)nn(CC(=O)O)c1-c1ccccc1 | -6.59%
42 | COc1ccc(S(=O)(=O)N2CCC(C(=O)NC(c3nc4ccccc4[nH]3)C(C)C)CC2)cc1 (stereo not drawn) | -6.28%
43 | O=C(Nc1cc(S(=O)(=O)N2CCOCC2)ccc1N1CCCC1)C1COc2ccccc2O1 (stereo not drawn) | -4.41%
44 | COC(=O)/C(=C1/Oc2ccc(C)cc2S1)C(F)(F)F | 4.4%
45 | COC(=O)/C(=C1/Oc2ccc(C(C)(C)C)cc2S1)C(F)(F)F | -1.9%
46 | O=S(=O)(c1ccc(Cl)c(NC(=S)Nc2cccc(O)c2)c1)N1CCOCC1 | 1.85%
47 | CC12CCC(=O)N1C(C(=O)N1CCN(S(=O)(=O)c3cccc(C(F)(F)F)c3)CC1)CS2 (stereo not drawn) | 2.29%
48 | CC1CC1C(=O)Nc1nc2ccc(Cl)cc2s1 (stereo not drawn) | 16.9%
49 | O=C(Nc1nc2ccc(Cl)cc2s1)C1CC1 | 7.91%
50 | O=C(Cc1nnc(NC(=O)Nc2ccc(F)cc2)s1)NCc1ccccc1 | -2.08%
51 | COc1ccc(N2C(=O)CCC2=O)cc1 | -16.1%
52 | CCOc1ccc(C(=O)NNC(=O)CN2C(=O)C3CC=CCC3C2=O)cc1OC (stereo not drawn) | 3.32%
53 | CN(C(=O)COC(=O)c1cc(NS(=O)(=O)c2cc([N+](=O)[O-])ccc2Cl)ccc1O)C1CCCCC1 | 0.85%
54 | CN(C(=O)COC(=O)c1ccc(Cl)cc1N)C1CCCCC1 | -0.1%
55 | CCN(C(=O)COC(=O)CNC(=O)c1sc2ccccc2c1Cl)C1CCCCC1 | 39.4%
56 | CC1CCCC(NC(=O)COC(=O)c2sc3ccccc3c2Cl)C1C (stereo not drawn) | -11.1%
57 | C=CCn1c(N)c(C(=O)N2CCOCC2)sc1=S | -5.77%
58 | c1ccc(CCNc2ncnc3sccc23)nc1 | -8.28%
